The values below come from PubChem BioAssay AID1347120 (National Center for Advancing Translational Sciences (NCATS), 2019).

The campaign covered roughly 390,000 compounds. About 930 (0.24%) were called active. Roughly 5% stayed inconclusive and do not appear here. Many of the other results were omitted from the sample, so actives are more common in it than they were. Unmarked numbers belong to inactive results. Calls follow the shape of the dose curve; as a rule, active = well fitted activation curve with a large enough effect; inconclusive = small, poorly fitted or top-dose-only effect; inactive = no such curve, though single readings can be large or run the other way.
Potency is read from the fitted curve at half-maximal effect.

The experiment in a line: qHTS for Suppressors of FUS Proteinopathy: Primary screen using FUS-linked yeast assay. Also: nearly all actives have a fitted effect of over 55% in size.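 As to growth rescue (activation): plate controls were DMSO vehicle for no effect and reference control for full effect.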 Conditions: S. cerevisiae FUS-expressing, OD600, 24 h; Potency: growth rescue; series mostly up to 76.6 µM; growth rescue (activation): at the top concentration. From the text:
Several widespread neurodegenerative diseases, including Alzheimer disease, Huntington disease, Frontotemporal Lobar Degeneration (FTLD) and Amyotrophic Lateral Sclerosis (ALS), share a common pathological feature, namely accumulation of specific protein aggregates in diseased tissue. These diseases which is associated with protein misfolding (proteinopathies) have become increasingly problematic as the population ages and life expectancies are extended. Most proteinopathies are currently incurable, a situation confounded by the fact that the basis of neurodegeneration is generally poorly understood. There exists urgent and significant need to find therapeutics that can inhibit the toxicity associated with protein aggregation. A novel approach to understand the underlying mechanisms of neurodegenerative diseases has recently emerged in which the disease conditions are modeled in the yeast (Saccharomyces cerevisiae), a tractable eukaryotic organism with conserved protein quality control mechanisms. Yeast offers quick and reliable genetic manipulations and can be easily tailored to high-throughput screening (HTS).
For this project, a yeast model of the FUS proteinopathies (a spectrum of neurodegenerative diseases that include ALS and a subtype of FTLD) was generated and employed. The cytoplasmic accumulation of the DNA/RNA-binding protein FUS (also known as TLS) is causative to both familial and sporadic forms of ALS and FTLD. This yeast model recapitulates neuronal pathology by showing severe cytotoxicity associated with cytoplasmic accumulation of FUS aggregates and a specific interaction between FUS and TDP-43, another ALS-associated protein. […] Specifically, the cellular accumulation of misfolded FUS that disrupts RNA homeostasis in both yeast and higher eukaryotes. This model was validated to be suitable for quantitative HTS (qHTS) use for finding genetic or chemical factors that restore growth. […] Identified compounds that inhibits FUS-yeast toxicity is flagged, re-acquired, and validated for further investigation and optimization.
NIH Chemical Genomics Center [NCGC]
NIH Molecular Libraries Probe Production Centers Network [MLPCN]
Assay Submitter (PI): Frank Shewmaker PhD, Uniformed Services University of the Health Sciences
Compound CP55940 was used as the positive control. Column 1 was treated with CP55940 titration from 92uM (final concentration, 1:2 dilution), while Column 2 was treated with top dose 92uM. Columns 3 and 4 were treated with DMSO only as negative control to assess background and noise signal.
Four hundred fifty microliter of cultured yeast (in 20mL rich medium) provided by Dr. Shewmaker lab was incubated at 30C at 99% humidity for 3hr. The culture was then spun down at 4000rpm for 5min and the cell pellet was resuspended in 2mL of Sdmin Media + ALU(330) + 2.5% Raffinose. One hundred microliter of the suspension was added to 900uL of water and OD of the solution was obtained. Twenty mL of responding medium (provided by Shewmaker lab) + 2.5% raffinose was added to ensure cell density of 0.1; the solution was incubated overnight. Working cell solution (FUS-yeast in Sdmi + Sdmi + 1X ALU + 2% galactose media) was prepared (final OD at 0.005) and 3uL was dispensed in a 1536-well Aurora high based clear bottom assay plates. Controls and library compounds (at various final concentrations from 40uM to 0.32uM) were added using a 1536-well pin array using the Kalypsys pin-tool. The plates were then incubated for 24hrs in a cell-culture incubator (30C; 99% humidity). Absorbance at 600nm was then read using the PerkinElmer ViewLux plate reader.
As to `COc1ccc(Cc2nc3ccc(C(=O)NCc4ccccc4C)cc3o2)cc1`, the “growth rescue (activation)” value was 6.51%.
In the case of `COc1ccc2c(c1)Cc1sc(NC(=O)c3ccccc3Br)nc1-2`, the Potency was 28.2 µM (active).
Take `CCOc1ccc(NC(=O)c2c(NC(=O)Cc3ccccc3)sc3c2CCCCC3)cc1`: the “growth rescue (activation)” value is 18.3%.
With `CCOc1ccccc1NC(=O)C1CCCN(S(=O)(=O)c2cn(C)cn2)C1` (stereo unspecified), the “growth rescue (activation)” value is 4.87%.
For the compound `C#CCOCCOCCOCCNc1nc(N2CCN(C(=O)C([C@@H](C)CC)n3cc(C(N)COC(=O)C(F)(F)F)nn3)CC2)nc(N2CCN(C(=O)[C@H](CCCCN)n3cc(C(N)CC(C)C)nn3)CC2)n1` (stereo partly specified), the “growth rescue (activation)” value was 29.1%.
Still for that read-out and setting: as for `CCN(CC)C(=O)CSc1nc2ccsc2c(=O)n1Cc1ccccc1Cl`, the figure is 14%; as for `CC(C)(C)c1ccc(C(=O)Nc2ccc3c(c2)CCCN3C(=O)c2cccs2)cc1`, 41.4%; as for `O=C(NCc1ccccc1)c1cccc(NC(=O)N2CCSc3ncccc32)c1`, -8.13%.
On to `COc1ccc(NC(=O)C2=CC(c3ccc(OC)c(OC)c3)=NS(=O)(=O)N2C)cc1`, for which the Potency is 31.6 µM (active).
`Fc1ccc(Nc2nc(SCc3ccccc3Cl)nc3ccccc23)cc1`: the “growth rescue (activation)” value is -4.05%.
Still for that read-out and setting: as for `CCN1C(=O)[C@H]2[C@@H](c3ccc(SC4CCCCC4)c(OC)c3)N[C@@](Cc3ccccc3)(C(=O)OC)[C@H]2C1=O`, the figure is 26.7%; as for `CCc1cc2c(cc3c(=O)n(CC(=O)NCCc4ccc(OC)c(OC)c4)ncn32)s1`, 0.833%.
Same read-out and setting: the result for `COc1ccc(-c2cn3c(n2)sc2cc(C(=O)Nc4ccccc4F)ccc23)cc1` reads 19.4%.
On to `O=C(CN1CCOCC1)Nc1c(Cl)cc(Cl)cc1Cl`, for which the “growth rescue (activation)” value is -45.1%.
For `C#CCOCCOCCOCCNc1nc(N2CCN(C(=O)CCCCCCCCCCNC(=O)[C@H](CCCCN)n3cc(C)nn3)CC2)nc(N2CCN(C(=O)CCCCCCCCCCNC(=O)[C@H](CO)n3cc(CCCSC)nn3)CC2)n1`, the Potency is 11.2 µM (active).
For the compound `CCN(c1ccc2c(c1)OCO2)S(=O)(=O)c1cc(Br)cc2c1N(C(=O)C1CC1)CC2`, the Potency was 17.8 µM (active).
Regarding `COc1ccccc1NC(=O)c1sc2nc(C)c(C(=O)Nc3ccc(Cl)cc3)c(-c3ccc(Br)cc3)c2c1N`, the “growth rescue (activation)” value was 31%.
On the same count and under the same terms, the result for `COc1ccc(NC(=O)NC(C)c2c(-n3cccc3)sc(C)c2C)cc1OC` (stereo unspecified) reads 42.7%.
For the compound `Cc1ccc(CNC(=O)CCC(=O)N2Cc3ccccc3Oc3ncccc32)cc1`, the “growth rescue (activation)” value was -4.72%.
With `CSc1ccccc1NC(=O)CCS(=O)(=O)c1nc(-c2cccs2)cc(C(F)(F)F)n1`, the “growth rescue (activation)” value is -9.46%.
Still for that read-out and setting: the result for `Cc1cccc(NC(=O)CSc2nnc(CNC(=O)c3cccc(C)c3)n2-c2ccccc2)c1` reads 8.61%.
For `CCOCCCn1c(SCC(=O)Nc2ccc(CC)cc2)nc2ccccc2c1=O`, the “growth rescue (activation)” value was 4.6%.
With `CC(C)S(=O)(=O)c1oc(-c2ccc(F)cc2)nc1S(=O)(=O)c1ccc(F)cc1`, the “growth rescue (activation)” value is -15.6%.
Consider `O=C(CCS(=O)(=O)c1cc(Br)cc2c1N(C(=O)C1CC1)CC2)Nc1ccc(Br)cc1F`, for which the “growth rescue (activation)” value was -0.121%.
Consider `COc1ccc(N2CCN(c3cc(C)nc4nncn34)CC2)cc1`, for which the “growth rescue (activation)” value is -24.9%.
Still for that read-out and setting: as for `CC(NC(=O)c1cc(Sc2ccc(F)cc2F)nc2ccccc12)c1ccccc1` (stereo unspecified), the figure is 23.4%.
The same measure, in the same setting: as for `CC(=O)c1sc(N2C(=O)c3oc4ccccc4c(=O)c3C2c2ccc(C)cc2)nc1C` (stereo unspecified), the figure is 3.74%.
Consider `COc1ccc(N2CCN(S(=O)(=O)c3ccc4c(c3)NC(=O)C(C)C(=O)N4)CC2)cc1` (stereo unspecified), for which the “growth rescue (activation)” value is 5.53%.
The same measure, in the same setting: the result for `CCc1cccc(NC(=O)c2cc(-c3ccccc3)n[nH]2)c1` reads -10.8%.
Still for that read-out and setting: the result for `CN1C(=O)c2[nH]nc(-c3ccc(F)cc3)c2C1c1ccccn1` (stereo unspecified) reads -19.3%; that for `CCOc1ccccc1N(CC)C(=O)Nc1cn(C)c(=O)c2ccccc12`, 13.2%.
With `Cc1ccc(Cc2cnc(N)s2)o1`, the Potency is 11.2 µM (active).
As for `N#C/C(=C\c1cccc(F)c1)c1nc(-c2cc3c(ccc4ccccc43)oc2=O)cs1`, the “growth rescue (activation)” value was -1.96%.
Same read-out and setting: the result for `Cc1ccc2[nH]c(=O)c(CN(CCCN(C)C)C(=O)Nc3cccc(Cl)c3)cc2c1` reads 19.3%.
As to `Cc1ccc(NC(=O)C2CCN(S(=O)(=O)c3cc(-c4noc(C)n4)ccc3C)CC2)c(C)c1`, the “growth rescue (activation)” value is 13.4%.
In the case of `Cc1ccc(Cl)cc1-n1ncc2c(N3CCC(C(N)=O)CC3)ncnc21`, the “growth rescue (activation)” value was -6.61%.
Same read-out and setting: as for `CN(c1ccccc1)S(=O)(=O)c1ccc(NC(=O)COc2ccccc2)cc1`, the figure is 17.1%.
Still for that read-out and setting: as for `CCC1CCCCN1C(=O)Cn1c(=O)n(CCCCCC(=O)NCc2ccccc2)c(=O)c2sccc21` (stereo unspecified), the figure is 6.98%; as for `Fc1ccc(-c2nc(Nc3cccc(Cl)c3)nc3c2COc2ccccc2-3)cc1`, -6.76%.
Take `CC(=O)c1cccc(Nc2ccc3cc(S(=O)(=O)N4CCC(C)CC4)ccc3n2)c1`: the “growth rescue (activation)” value is -8.08%.
On the same count and under the same terms, the result for `Cc1ccc(CNC(=O)CSC2=Nc3ccccc3C3=NC(C)C(=O)N23)cc1` (stereo unspecified) reads 17.6%.
